Assay outcomes as filed in PubChem BioAssay.
Compounds with a hit are over-represented: about 1.4% of the library has one in this group of screens.
Pin1 inhibitor – inhibitors of human Pin1. Pin1 FP peptide displacement, HiFluor488, 10 min. 390,000 tested, 0.009% active. Potency, µM (doses to about 115 µM), for the others: at the top dose activity, negative = inhibition, most hits filed as inhibitors. AID 504891; active = well fitted inhibition curve with a large enough effect in the polarisation, with a control signal flat, not every such curve was filed as active; inconclusive = small, poorly fitted or top-dose-only effect, or effect the other way, or a change in a side signal; inactive = no such curve, though single readings can be large or run the other way; the % refers to the polarisation; also: potency is read from the fitted curve at half-maximal effect; % is scaled to controls: 0 for no effect and ±100 for the full control effect
pAkt inh – Akt phosphorylation inhibition; Neuro2A IGF-stimulated pAkt S473 HTRF, 20 min; stronger effect = lower value; 360,000 tested, 0.32% active; activity change, % for hits at 50 µM; AID 651550; in the data active = activity change below about -80%; inconclusive = mostly about -51% to -80%; also: % is scaled to controls: 0 for no effect and ±100 for the full control effect
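Neuro2A cells in DMEM with 0.5% FBS, overnight at 37 deg C, given compound at single 50 µM final, then IGF (6 nM final) for 20 min at 37 deg C. Lysed; phospho-Akt Ser473 by HTRF after 24 h, 665/615 ratio.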
N370S GC mod – inhibits or activates N370S mutant glucocerebrosidase; P04062; 330,000 tested, 0.092% active; AID 2101; Potency, µM (top dose mostly 59.4 µM), for the others: at the highest dose activity change, negative = inhibition, usual class: inhibitors; N370S GC spleen homogenate, 4MU-glucoside fluorescence;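 also: potency is read from the fitted curve at half-maximal effect; 0% = full enzyme activity and -100% = no enzyme basal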
rTrxR1 inhibitor – inhibitors of rat thioredoxin reductase 1; O89049; recombinant rTrxR1, NADPH fluorescence consumption, selenite substrate; Potency, µM (titrated, usually from 114 µM), without a hit: at the highest dose activity change, negative = inhibition, most hits filed as inhibitors; 390,000 tested, 1% active; also: potency is read from the fitted curve at half-maximal effect; % is scaled to controls: 0 for no effect and ±100 for the full control effect; nearly all actives have a fitted effect of over 65% in size
Target sequence (O89049 whole entry, looked up): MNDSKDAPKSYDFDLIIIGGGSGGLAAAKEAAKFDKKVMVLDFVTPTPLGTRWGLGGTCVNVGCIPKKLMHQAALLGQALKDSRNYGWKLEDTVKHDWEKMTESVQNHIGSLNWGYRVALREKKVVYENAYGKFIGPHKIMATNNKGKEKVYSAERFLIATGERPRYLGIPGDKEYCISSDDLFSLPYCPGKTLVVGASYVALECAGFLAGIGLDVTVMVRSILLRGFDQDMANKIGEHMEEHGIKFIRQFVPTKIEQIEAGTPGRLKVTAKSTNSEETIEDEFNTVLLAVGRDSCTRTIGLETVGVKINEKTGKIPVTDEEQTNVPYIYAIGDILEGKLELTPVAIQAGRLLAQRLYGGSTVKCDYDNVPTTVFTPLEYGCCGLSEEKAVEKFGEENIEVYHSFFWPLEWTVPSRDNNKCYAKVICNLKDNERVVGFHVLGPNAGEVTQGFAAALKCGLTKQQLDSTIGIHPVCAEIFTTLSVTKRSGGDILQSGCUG
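Rat TrxR1 (90 nM in the dispensed reagent) was pre-reduced with 400 uM NADPH for 5 min at room temperature, then incubated with compound for 15 min. After 400 uM selenite was added, NADPH fluorescence (Ex 340/Em 450 nm) was followed for 8 min.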
A-T KAP1 phos – candidate therapy for ataxia-telangiectasia. F2112 A-T fibroblasts, KAP-1 phosphorylation AlphaLISA; neocarzinostatin DNA damage 30 min before lysis. 320,000 tested, 0.19% active. Potency, µM (doses to about 57.5 µM), inactives show top-dose activation, actives largely listed as activators. AID 485349; also: potency is read from the fitted curve at half-maximal effect; % of control where 0% means no effect; nearly all actives have a fitted effect of over 45% in size
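ATM-like activity read as KAP-1 phosphorylation via AlphaLISA donor/acceptor antibody pairs after lysis and 6 hr at 25C. Cells were ATM-null patient fibroblasts (F2112, hTERT), dosed 60 min, then exposed to the DSB inducer NCS for 30 min.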
TrxR1 substrate – rat thioredoxin reductase 1 substrate activity. 390,000 tested, 0.01% active. purified TrxR1 substrate turnover, NADPH consumption readout. O89049. Potency, µM (highest dose often 114 µM), for inactives: at the top dose activity change, negative = substrate turnover; also: potency is read from the fitted curve at half-maximal effect; % is scaled to controls: 0 for no effect and ±100 for the full control effect; nearly all actives have a fitted effect of over 50% in size
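Rat TrxR1, dispensed at 90 nM, was prereduced with 400 uM NADPH (final) for 5 min at ~22 deg C, then incubated with compound 15 min before 400 uM selenite. A first-read NADPH fluorescence drop versus no-compound background flagged substrates.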
Active calls of the source: *; i = inactive; u = inconclusive; x = not tested or not shown; [ ] = remark or other dose. Unless noted, calls follow the shape of the dose curve; as a rule, active = well fitted curve in the direction sought with a large enough effect; inconclusive = small, poorly fitted or top-dose-only effect, or another doubt; inactive = no such curve, though single readings can be large; an effect the other way counts as inactive or inconclusive.

SMILES	Pin1 inhibitor	pAkt inh	N370S GC mod	rTrxR1 inhibitor	A-T KAP1 phos	TrxR1 substrate
Cc1cc(C(=O)c2ccc(Cl)cc2)c(NC(=O)CCl)s1	10%	i	-17%	4µM*	-6%	13%[57.1 µM]
O=S(=O)(/N=C(\Sc1ccccc1)c1ccccc1)c1ccc(Cl)cc1	1%	i	-3%	u	0%	4%
Cc1ccc2[nH]c(=O)c(CN(Cc3ccc4c(c3)OCO4)Cc3nnnn3Cc3ccco3)cc2c1	u	i	6%	6%[57.1 µM]	-11%	-4%[57.1 µM]
CC(C)(C)n1ncc2c(=O)n(Cc3ccc(C#N)cc3F)cnc21	x	x	x	13%	x	-1%
Cn1cnc2c(=O)oc3ccc(S(=O)(=O)Nc4ccc(F)cc4)cc3c21	-2%	x	x	-8%	x	-8%
O=C(CC1N=C2c3ccccc3N=C(SCc3cccc(F)c3)N2C1=O)NCc1ccc2c(c1)OCO2 (stereo not given)	5%	x	x	8%[57.1 µM]	x	-2%[57.1 µM]
CC(=O)NS(=O)(=O)c1ccc(NC(=O)/C=C/c2ccc(C)o2)cc1	u	i	-21%	16µM*	2%	5%[57.1 µM]
Cc1ccc(C(=O)N/C(=C\c2ccc(-c3ccccc3[N+](=O)[O-])o2)C(=O)NCCCN2CCOCC2)cc1	-16%	i	u	40µM*	u	-7%
CC1CCN(S(=O)(=O)c2ccc([N+](=O)[O-])cc2)CC1	-6%	i	0%	-24%	14%	-2%
O=C(c1ccc(-c2nc3ccccc3s2)o1)N1CCN(c2ccccc2O)CC1	4%	i	3%	-21%	5%	-9%
Cc1cc(C)nc(SCc2cc(=O)c(OC(=O)c3ccc(Br)o3)co2)n1	3%	i	10%	79µM*	-3%	-11%
Cc1nc([N+](=O)[O-])c(Br)n1Cc1ccc(Cl)c(Cl)c1	3%	i	-4%	10µM*	-3%	-4%
COc1ccc(/C=C2\C=Cc3ccccc32)cc1OC	x	x	x	-18%	x	-6%
COc1ccc(CN(C(=O)/C=C/C(=O)c2ccc(OC)cc2O)C(C(=O)NC2CCCCC2)c2ccncc2)cc1 (stereo not given)	15%	i	-8%	-1%	4%	-4%
CC(=O)N1CCc2cc(S(=O)(=O)CCC(=O)NCc3ccc(C)o3)ccc21	-15%	i	4%	50µM*	-1%	8%
Cc1cc(C)n(CCc2nc3c4ccccc4nc(N4CCN(c5ccccc5)CC4)n3n2)n1	0%	x	x	5%	x	-7%
COc1cccc(NC(=O)c2ccc3snnc3c2)c1	-6%	-113%*	13%	-3%	5%	-7%
Cc1ccc(Sc2c([N+](=O)[O-])ncn2C)cc1	1%	-110%*	10%	u	-7%	1%
O=Cc1ccc(/C=C2\C=Cc3ccccc32)cc1	x	x	x	-16%	x	4%
CCCCNc1c(-c2ccc(SC3CCCCC3)cc2)nc2ccccn12	u	i	21%	23%	u	53%
CCN1CCN(C(=O)CCN(CC(C)C)c2nc(-c3cccs3)nc3ccccc23)CC1	-4%	x	x	x	x	x
Cc1ccc(N2NC(=O)/C(=C\c3cc4c(cc3[N+](=O)[O-])OCO4)C2=O)cc1C	x	i	-18%	18µM*	-10%	6%
O=S(=O)(c1ccc(F)cc1)N1CCN(c2nc(-c3cccs3)nc3cc(Cl)ccc23)CC1	1%	x	x	29%	x	7%
O=S(=O)(Cc1ccccc1)c1nnnn1-c1ccccc1	x	x	-8%	x	x	x
CC(=O)Nc1ccc(S(=O)(=O)c2cc(O)ccc2O)cc1	u	i	0%	18µM*	-10%	-1%
Cc1cc2c(s1)c1cnn(Cc3ccc(C(C)(C)C)cc3)c(=O)c1n2C	-2%	x	x	x	x	x
C1=C(c2ccccc2)Nc2ncnn2C1c1ccccc1 (stereo not given)	-29%	i	x	32µM*	x	21%
COc1ccc(N=C2NC(=O)/C(=C/C=C/c3ccccc3)S2)cc1	-1%	i	-2%	6%[57.1 µM]	-8%	-5%[57.1 µM]
C[C@@H]1[C@H](c2ccccc2)OCCS(=O)(=O)N1Cc1ccccc1Br	x	x	x	28%	x	1%
Cc1cc2c(c(=O)o1)C(C(C)C)C(C#N)=C(N)O2 (stereo not given)	-3%	-100%*	-3%	0%	3%	-6%
